Assay results from PubChem BioAssay (Tox21).
Several values for one entry are separate records, joined by “and”; a condition that tells them apart may be missing. Identical values can stand only once. A number with no mark means an inactive call. Results filed as inconclusive are left out. Where a call stands in place of a potency, no number is given. Activity calls are given as the source filed them. Unless noted, calls follow the shape of the dose curve; as a rule, active = well fitted curve in the direction sought with a large enough effect in the repeat runs; inconclusive = weak or mixed curves; inactive = no such curve, though single readings can be large; an effect the other way counts as inactive or inconclusive.

What was measured:
[1] = qHTS assay to identify small molecule antagonists of the estrogen receptor alpha (ER-alpha) signaling pathway using the BG1 cell line in the presence of 0.1 nM 17-beta-estradiol - cell viability counter screen (AID 1259241); also: nearly all actives have a fitted effect of over 40% in size; also: potency is read from the fitted curve at half-maximal effect
Method in brief: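 Viability in VM7Luc4E2 cells after 22 hr compound exposure under 0.1 nM 17beta-estradiol stimulation, by CellTiter-Fluor.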

[2] = qHTS assay to identify small molecule antagonists of the androgen receptor (AR) signaling pathway using the MDA cell line in the presence of 0.5 nM R1881 - cell viability counter screen (AID 1259242); also: nearly all actives have a fitted effect of over 45% in size; also: potency is read from the fitted curve at half-maximal effect
Method in brief: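 Viability of MDA-kb2 cells was multiplexed with the luciferase AR readout; after 16 hr with compounds and R1881 at 0.5 nM final, CellTiter-Fluor fluorescence was recorded.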

[3] = biological target: Androgen receptor (Homo sapiens) (UniProt P10275); assay: qHTS assay to identify small molecule antagonists of the androgen receptor (AR) signaling pathway using the MDA cell line in the presence of 0.5 nM R1881 (AID 1259243); also: nearly all actives have a fitted effect of over 50% in size; also: potency is read from the fitted curve at half-maximal effect
Method in brief: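 Reporter cells cultured without CO2 receive test chemicals, then 0.5 nM R1881 final; after 16 hr at 37C, ONE-Glo is added and light output recorded.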

[4] = biological target: Estrogen receptor (Homo sapiens) (UniProt P03372); assay: qHTS assay to identify small molecule antagonists of the estrogen receptor alpha (ER-alpha) signaling pathway using the BG1 cell line in the presence of 0.1 nM 17-beta-estradiol (AID 1259244); also: nearly all actives have a fitted effect of over 50% in size; also: potency is read from the fitted curve at half-maximal effect
Method in brief: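 Estradiol at 0.1 nM (final) stimulates the endogenous ER-alpha of VM7Luc4E2 cells carrying an ERE-driven luciferase; compounds are co-incubated 22 h at 37C and luciferase output quantified by luminescence.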

[5] = qHTS assay to identify small molecule HDAC inhibitors (AID 1259364); also: potency is read from the fitted curve at half-maximal effect;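 also: wild-type HCT-116 cells with endogenous class I/II HDAC activity; nearly all actives have a fitted effect of over 45% in size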
Method in brief: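 Read-out: luminescence of HDAC-Glo I/II reagent, 30 min RT, reflecting class I/II deacetylase activity in whole HCT-116 cells pre-exposed 2 h to DMSO-dissolved compounds.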

[6] = qHTS assay to identify small molecule HDAC inhibitors - cell viability counter screen (AID 1259365); also: nearly all actives have a fitted effect of over 50% in size; also: potency is read from the fitted curve at half-maximal effect
Method in brief: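 Cytotoxicity was gauged in wild-type HCT-116 cells after a brief 2hr treatment with DMSO-dissolved compounds at 37C and 5% CO2, using CellTiter-Glo luminescence developed for 30min at room temperature.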

[7] = qHTS assay to identify small molecule agonists of the sonic hedgehog signaling (Shh) pathway - cell viability counter screen (AID 1259366); also: nearly all actives have a fitted effect of over 50% in size; also: potency is read from the fitted curve at half-maximal effect
Method in brief: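 Stable Gli1-Luc NIH/3T3 clone, 2,000 cells/well. Compound exposure 24hr at 37C. Read-out: CellTiter-Fluor fluorescence.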

[8] = qHTS assay to identify small molecule antagonists of the sonic hedgehog signaling (Shh) pathway - cell viability counter screen (AID 1259367); also: nearly all actives have a fitted effect of over 55% in size; also: potency is read from the fitted curve at half-maximal effect
Method in brief: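 NIH/3T3-derived Gli1-Luc reporter cells (2,000 per well) rested 4 hr at 37 C, then received DMSO compounds plus conditioned medium. After 23 hr of treatment, CellTiter-Fluor was added for 1 hr at 37C and fluorescence read.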

[9] = qHTS assay to identify small molecule agonists of the sonic hedgehog signaling (Shh) pathway (AID 1259368; calls by dose curve; also: nearly all actives have a fitted effect of over 15% in size; also: potency is read from the fitted curve at half-maximal effect)
Method in brief: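 A Gli1 transcriptional response element controlled firefly luciferase in 3T3Gli1-Luc cells. Compounds and a positive control were added 4 hr after plating, and cells were incubated a further 24 hr at 37 C before luminescence detection.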

[10] = qHTS assay to identify small molecule phospholipidosis (PLD) inducers (AID 1259344; active = well fitted curve in the direction sought with a large enough effect; an effect the other way counts as inactive or inconclusive)
Method in brief: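 HepG2 cells on collagen I, attached 4 h at 37 C, were co-treated with compound and LipidTOX Red dye for 24 h at 37 C, then fixed with paraformaldehyde plus Hoechst 33342 and imaged by high-content microscopy for phospholipid accumulation.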

Sequence of Androgen receptor (Homo sapiens) (P10275 whole entry, looked up): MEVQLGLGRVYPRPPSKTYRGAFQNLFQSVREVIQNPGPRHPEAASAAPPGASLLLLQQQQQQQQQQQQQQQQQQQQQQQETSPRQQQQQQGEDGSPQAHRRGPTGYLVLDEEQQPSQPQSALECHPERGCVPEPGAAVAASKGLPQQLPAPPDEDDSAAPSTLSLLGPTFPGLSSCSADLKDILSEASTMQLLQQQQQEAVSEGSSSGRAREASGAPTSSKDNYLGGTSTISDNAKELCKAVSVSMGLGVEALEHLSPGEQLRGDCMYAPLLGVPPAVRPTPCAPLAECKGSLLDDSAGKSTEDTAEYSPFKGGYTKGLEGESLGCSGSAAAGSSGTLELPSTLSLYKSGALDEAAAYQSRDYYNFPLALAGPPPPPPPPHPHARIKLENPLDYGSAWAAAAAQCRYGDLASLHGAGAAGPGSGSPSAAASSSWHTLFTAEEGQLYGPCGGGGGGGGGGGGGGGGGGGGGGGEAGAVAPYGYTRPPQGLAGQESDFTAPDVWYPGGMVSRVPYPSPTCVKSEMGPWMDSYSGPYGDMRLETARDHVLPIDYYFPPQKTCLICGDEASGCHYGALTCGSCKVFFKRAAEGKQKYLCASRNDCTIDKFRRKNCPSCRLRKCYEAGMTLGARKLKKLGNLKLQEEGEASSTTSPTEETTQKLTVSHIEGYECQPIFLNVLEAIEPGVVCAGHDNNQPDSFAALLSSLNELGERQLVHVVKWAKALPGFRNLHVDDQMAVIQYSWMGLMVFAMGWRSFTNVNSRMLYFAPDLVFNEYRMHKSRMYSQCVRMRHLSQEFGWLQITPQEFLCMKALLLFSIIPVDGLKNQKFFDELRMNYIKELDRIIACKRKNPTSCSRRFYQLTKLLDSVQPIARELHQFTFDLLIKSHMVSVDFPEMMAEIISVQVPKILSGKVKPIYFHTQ
Sequence of Estrogen receptor (Homo sapiens) (P03372 whole entry, looked up): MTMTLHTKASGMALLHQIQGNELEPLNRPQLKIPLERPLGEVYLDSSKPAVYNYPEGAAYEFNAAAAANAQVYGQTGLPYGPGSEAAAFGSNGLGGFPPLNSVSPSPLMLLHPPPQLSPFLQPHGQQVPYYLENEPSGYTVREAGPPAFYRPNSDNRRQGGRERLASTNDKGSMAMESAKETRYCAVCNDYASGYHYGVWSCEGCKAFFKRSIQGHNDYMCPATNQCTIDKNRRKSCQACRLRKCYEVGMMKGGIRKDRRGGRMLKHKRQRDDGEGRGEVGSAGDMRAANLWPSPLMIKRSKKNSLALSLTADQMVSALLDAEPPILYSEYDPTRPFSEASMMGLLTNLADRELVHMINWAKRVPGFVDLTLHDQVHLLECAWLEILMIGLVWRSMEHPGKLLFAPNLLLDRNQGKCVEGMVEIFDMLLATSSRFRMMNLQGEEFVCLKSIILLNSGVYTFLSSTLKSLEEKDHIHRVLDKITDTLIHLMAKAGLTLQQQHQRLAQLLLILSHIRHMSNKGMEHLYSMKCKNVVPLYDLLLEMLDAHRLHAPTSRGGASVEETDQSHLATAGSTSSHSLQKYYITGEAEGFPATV

Structure (SMILES)	Potency [1]	Potency [2]	Potency [3]	Potency [4]	Potency [5]	Potency [6]	Potency [7]	Potency [8]	Potency [9]	Potency [10]
CCCCCCC(C)(C)C(=O)O	inactive	inactive	inactive	inactive	inactive	inactive	inactive	inactive	inactive	–
O=C1Cc2cc(Cl)ccc2N1	inactive	inactive	inactive	–	inactive	inactive	inactive	inactive	inactive	–
O=C=Nc1cccc(C(F)(F)F)c1	inactive	inactive	inactive	inactive	inactive	inactive	inactive	inactive	inactive	–
CCCCCC[C@@H](O)C/C=C\CCCCCCCC(=O)OCC(O)CO (some centres undefined)	inactive	inactive	inactive	inactive	inactive	inactive	inactive	inactive	inactive	–
CS(=O)(=O)c1ccc(-c2cn3ccccc3n2)cc1	inactive	inactive	inactive	inactive	2.11 µM (active)	–	inactive	–	11.9 µM (active)	–
C/C=C/C=C/C=O	inactive	inactive	inactive	inactive	inactive	inactive	inactive	inactive	inactive	–
C[C@@H]1CC(=O)NN=C1c1ccc(NN=C(C#N)C#N)cc1	21.1 µM (active) and 15 µM (active)	11.9 µM (active)	21.1 µM (active)	–	–	inactive	13.3 µM (active)	13.3 µM (active)	inactive	inactive
O=c1cc(-c2ccccc2)oc2ccc3ccccc3c12	inactive	inactive	inactive	inactive	0.137 µM (active)	17.2 µM (active)	inactive	inactive	–	–
CCC(=O)C1CC(C(C)C)CC=C1C (centres undefined)	inactive	inactive	inactive	inactive	inactive	inactive	–	inactive	inactive	–
Cc1cscn1	inactive	inactive	inactive	inactive	inactive	inactive	–	inactive	inactive	–
C[C@H]1C[C@H](O)c2ccsc2S1(=O)=O	inactive	inactive	inactive	inactive	inactive	inactive	–	inactive	inactive	–
C=C1C[C@@]23CC[C@H]4[C@@](C)(CCC[C@@]4(C)C(=O)O[C@@H]4O[C@H](CO)[C@@H](O)[C@H](O)[C@H]4O)[C@@H]2CC[C@]1(O[C@@H]1O[C@H](CO)[C@@H](O)[C@H](O[C@@H]2O[C@H](CO)[C@@H](O)[C@H](O)[C@H]2O)[C@H]1O[C@@H]1O[C@H](CO)[C@@H](O)[C@H](O)[C@H]1O)C3	inactive	inactive	inactive	–	inactive	inactive	inactive	inactive	inactive	–
C1COC1	inactive	inactive	inactive	inactive	inactive	inactive	inactive	inactive	inactive	–
C=CCc1ccccc1OCC(O)CNC(C)C (centres undefined)	inactive	inactive	inactive	–	inactive	inactive	inactive	inactive	inactive	inactive
Cc1cc(C)cc(N)c1	inactive	inactive	inactive	inactive	–	inactive	inactive	inactive	inactive	–
C[C@@H](O)[C@H]1C(=O)N2C(C(=O)O)=C([C@H]3CCCO3)S[C@H]12	inactive	inactive	inactive	inactive	inactive	inactive	inactive	inactive	inactive	inactive
CCCCN(CCN(CCCC)C(=O)N1CCOCC1)C(=O)N1CCOCC1	inactive	inactive	inactive	–	inactive	inactive	–	26.6 µM (active)	inactive	–
O=C1NC(=O)c2cc([N+](=O)[O-])ccc21	inactive	inactive	inactive	inactive	inactive	inactive	–	inactive	–	–
O=C(/C=C/c1ccccc1)OCCc1ccccc1	inactive	inactive	inactive	–	30.6 µM (active)	inactive	inactive	inactive	inactive	–
O=C(OC(=O)c1ccccc1)c1ccccc1	inactive	inactive	inactive	inactive	inactive	inactive	–	inactive	–	–
NC1[C@H]2CN(c3nc4c(cc3F)c(=O)c(C(=O)O)cn4-c3ccc(F)cc3F)C[C@@H]12 (some centres undefined)	inactive	inactive	inactive	–	inactive	inactive	21.1 µM (active)	–	inactive	inactive
CCCCCCCC/C=C\CCCCCCCCCCCC(=O)O	inactive	inactive	inactive	–	inactive	inactive	inactive	inactive	inactive	–
OC1(c2ccccc2)CCNCC1	inactive	inactive	inactive	–	inactive	inactive	inactive	inactive	inactive	–
C=C(C)[C@@H]1CCC2=CCC[C@@H](C)[C@]2(C)C1	inactive	inactive	27.3 µM (active)	inactive	inactive	inactive	–	inactive	inactive	–
C[C@H]1c2cccc(O)c2C(O)=C2C(=O)[C@]3(O)C(O)=C(C(N)=O)C(=O)[C@@H](N(C)C)[C@@H]3[C@@H](O)[C@@H]21	inactive	inactive	inactive	inactive	inactive	inactive	–	–	inactive	inactive
O=C1c2ccccc2C(=O)C1c1ccc(Br)cc1	inactive	inactive	inactive	inactive	18.8 µM (active)	inactive	–	inactive	inactive	inactive
COC(=O)[C@H]1[C@H]2C[C@@H]3c4[nH]c5cc(OC)ccc5c4CCN3C[C@H]2C[C@@H](OC(=O)/C=C/c2ccc(O)c(OC)c2)[C@@H]1OC	inactive	inactive	inactive	inactive	inactive	inactive	inactive	inactive	inactive	–

Structure (SMILES)	Potency [1]	Potency [2]	Potency [3]	Potency [4]	Potency [5]	Potency [6]	Potency [7]	Potency [8]	Potency [9]	Potency [10]
O=[N+]([O-])c1cc(C2CCCCC2)c(O)c([N+](=O)[O-])c1	27.2 µM (active)	15.3 µM (active)	7.67 µM (active)	–	inactive	inactive	24.3 µM (active)	24.3 µM (active)	inactive	–
CC1=Nc2ccc3ccccc3c2C1(C)C	inactive	inactive	19.3 µM (active)	–	inactive	inactive	–	–	–	–
COc1ccccc1NC(=O)c1cc2ccccc2cc1O	inactive	inactive	30.6 µM (active)	43.3 µM (active)	24.3 µM (active)	inactive	–	inactive	inactive	–
CCC(=O)OC	inactive	inactive	inactive	–	inactive	inactive	inactive	inactive	–	–
OC(CCN1CCCC1)(c1ccccc1)C1CCCCC1 (centres undefined)	inactive	inactive	inactive	–	inactive	inactive	–	–	–	inactive
O=C1Cc2ccccc2N1c1c(Cl)cccc1Cl	inactive	inactive	24.3 µM (active)	61.1 µM (active)	inactive	inactive	–	inactive	inactive	–
CC(=O)OCC(=O)NCCCOc1cccc(CN2CCCCC2)c1	inactive	inactive	inactive	–	inactive	inactive	inactive	inactive	inactive	inactive
CCCCC(CC)CN (centres undefined)	inactive	inactive	inactive	inactive	inactive	inactive	inactive	inactive	inactive	–
Cc1cc(O)c(C)c(C)c1O	inactive	inactive	inactive	inactive	inactive	inactive	inactive	inactive	–	–
CC(CN(C)C)C(C)(O)Cc1ccc(Cl)cc1 (centres undefined)	inactive	inactive	inactive	–	inactive	inactive	inactive	inactive	inactive	inactive
O=C(Cn1ccnc1[N+](=O)[O-])NCCO	inactive	inactive	inactive	–	inactive	inactive	inactive	inactive	inactive	inactive
NC(=O)c1ccncc1	inactive	inactive	inactive	–	inactive	inactive	inactive	inactive	inactive	–
CC/C=C1/OC(=O)c2ccccc21	inactive	inactive	inactive	–	inactive	inactive	–	–	inactive	–
COC(=O)CCS	inactive	inactive	–	inactive	inactive	inactive	inactive	inactive	–	–
c1cc(N(CC2CO2)CC2CO2)ccc1Cc1ccc(N(CC2CO2)CC2CO2)cc1 (centres undefined)	inactive	inactive	27.3 µM (active)	–	–	inactive	54.5 µM (active)	54.5 µM (active)	–	–
O=C(OCC(O)CO)c1ccccc1Nc1ccnc2cc(Cl)ccc12 (centres undefined)	inactive	inactive	–	inactive	inactive	inactive	29.8 µM (active)	29.8 µM (active)	–	inactive
O[C@@H]1CO[C@H]2[C@@H]1OC[C@@H]2O	inactive	inactive	–	inactive	inactive	inactive	inactive	inactive	inactive	inactive
C=C1c2cccc(O)c2C(O)=C2C(=O)[C@]3(O)C(O)=C(C(N)=O)C(=O)[C@@H](N(C)C)[C@@H]3[C@@H](O)[C@H]12	inactive	inactive	–	inactive	inactive	inactive	inactive	inactive	inactive	inactive
C/C=C\C/C=C/CCCCCCCCOC(C)=O	inactive	inactive	–	inactive	inactive	inactive	inactive	inactive	inactive	–
CCCCN(CCCC)C(C(N)=O)c1ccc(OC)cc1 (centres undefined)	inactive	inactive	–	inactive	inactive	inactive	inactive	inactive	inactive	–
CO[C@]1(NC(=O)CSC(F)F)C(=O)N2C(C(=O)O)=C(CSc3nnnn3CCO)CO[C@H]21	inactive	inactive	–	inactive	inactive	inactive	inactive	inactive	inactive	inactive
CC(=O)Oc1ccc([N+](=O)[O-])cc1CCl	54.5 µM (active)	30.6 µM (active)	–	inactive	inactive	inactive	27.3 µM (active)	27.3 µM (active)	–	–
C[C@@H](O[C@H]1OCCN(Cc2n[nH]c(=O)[nH]2)[C@H]1c1ccc(F)cc1)c1cc(C(F)(F)F)cc(C(F)(F)F)c1	inactive	inactive	29.8 µM (active)	–	inactive	inactive	–	–	inactive	–
Nc1ncnc2c1ncn2[C@H]1CC[C@@H](CO)O1	inactive	inactive	–	inactive	inactive	inactive	inactive	inactive	inactive	inactive
CCCCN1CCCC1C(=O)Nc1c(C)cc(C)cc1C (centres undefined)	inactive	inactive	–	inactive	inactive	inactive	inactive	–	–	inactive
CCC(C)(C)OC	inactive	inactive	–	inactive	inactive	inactive	inactive	inactive	–	–
CC(CO)CO	inactive	inactive	–	inactive	inactive	inactive	inactive	inactive	–	–
